Active and inactive are the calls of the source. The call rests on the fitted dose curve; in most records, active means well fitted activation curve with a large enough effect; inconclusive means small, poorly fitted or top-dose-only effect; inactive means flat fitted curve, though single readings scatter.

The test can be described thus: Cellular Toxicity (caspase-3) N2a (AID 665).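 Further: compound exposure lasted 16 h at 37 °C before readout.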 The conditions noted are these: N2a cells, luminescence, normalized: DMSO 0%, 10 µM staurosporine 100%; series mostly up to 92.2 µM. From the text:
NIH Chemical Genomics Center [NCGC]
NIH Molecular Libraries Screening Centers Network [MLSCN]
National Institutes of Environmental Health Sciences [NIEHS]
National Toxicology Program [NTP]
We have developed a 1536-well cell-based assay for quantitative high throughput screening (qHTS) against a number of cell lines to determine in vitro caspase 3/7 activity of small molecules. This particular assay uses the N2a cell line which is derived from mouse neuroblastoma.
NCGC Assay Protocol Summary:
The Caspase-Glo 3/7 assay (Promega) is a homogeneous method to measure caspase-3 and caspase-7 activities in cultured cells. The quantitation of caspase 3/7 activity is based on the cleavage of a peptide-aminoluciferin substrate. After caspase cleaves the substrate the free aminoluciferin is liberated and serves as the substrate of luciferase, which generates the light. The luminescent signal is proportional to the amount of caspase 3/7 activity present.
Using the Caspase-Glo 3/7 assay, the amount of caspase 3/7 activity was measured in the N2a cells with complete culture medium following compound treatment for 16 hours. The assay was performed in opaque white 1536-well plates. In the screen, staurosporine and doxorubicin were used as positive controls. Library compounds were measured for their ability to cause the activation of caspase 3/7 in the cell line, as reflected by an increase in luminescence signal, in a concentration-dependent manner. Data were normalized to the controls for basal activity (DMSO only) and 100% stimulation (10 uM staurosporine). AC50 values were determined from concentration-response data modeled with the standard Hill equation.
qHTS protocol for caspase 3/7 assay in mouse N2a cell line
[Step] [Parameter] [Value] [Description]
1. Reagent; 5 uL; 1500 mouse N2a cells/well
2. Time; 5 hr; 37 °C incubation
4. Controls; 23 nL; doxorubicin 7 pM to 100 uM & staurosporine 1.4 pM to 20 uM
5. Time; 16 hr; 37 °C incubation
6. Reagent; 5 uL; Caspase-Glo 3/7 reagent
7. Time; 1 hr; Room Temperature
8. Detection; Luminescence; Viewlux plate reader
Keywords: caspase 3/7, apoptosis, mouse N2a cell line, luminescence, NTPHTS, NTPHTS_NCGC, NIEHS, EPA, DSSTox, MLSMR, MLSCN, NIH Roadmap, qHTS, NCGC
In the case of `O=[N+]([O-])c1ccc(O)c([N+](=O)[O-])c1`, the compound was classed as inactive.

Regarding `CCCCOCC1CO1` (stereo not given), the call was inactive.

Regarding `CC(=O)CCC(C)=O`, the outcome was inactive.

Take `O=S(=O)(O)F`: the call was inactive.

Consider `CCOP(=O)(OCC)OCC`, for which the outcome was inactive.

In the case of `CC(C)[N+](=O)[O-]`, the result was inactive.

As for `Cc1ccc2c(c1N)C(=O)c1ccccc1C2=O`, the outcome was inactive.

For `CCOS(C)(=O)=O`, the call was inactive.

For the compound `c1ccc(OCC2CO2)cc1` (stereo not given), the call was inactive.

Take `N#C/C(N)=C(/N)C#N`: the compound was classed as inactive.

As for `Cc1ccccc1[N+](=O)[O-]`, the compound was called inactive.

Take `Cc1ccc(OP(=O)(Oc2ccc(C)cc2)Oc2ccc(C)cc2)cc1`: the compound was called inactive.

As for `CC(C)CC(C)N` (stereo not given), the compound was called inactive.

Regarding `c1ccc(P(c2ccccc2)c2ccccc2)cc1`, the call was inactive.

As to `Nc1cccc(Cl)c1`, the compound was called inactive.

Turning to `CCN(N=O)C(N)=O`, the call was inactive.

In the case of `Nc1ccccc1-c1ccccc1`, the call was inactive.

Take `ClCCBr`: the result was inactive.

On to `COP(=S)(OC)SCn1nnc2ccccc2c1=O`, for which the result was inactive.

Regarding `C1CC2OC2CC1C1CO1` (stereo not given), the compound was called inactive.

Turning to `CC(C)(OOC(C)(C)c1ccccc1)c1ccccc1`, the compound was called inactive.

As for `C[N+](=O)[O-]`, the result was inactive.

Consider `CC(C)CON=O`, for which the result was inactive.

For `O=S(=O)(Cl)c1ccccc1`, the compound was called inactive.

As for `OCC(Cl)CCl` (stereo not given), the call was inactive.

For the compound `N#CC(Cl)(Cl)Cl`, the outcome was inactive.

Take `CCCCC(=O)Cl`: the outcome was inactive.

Take `ClC(Br)Br`: the call was inactive.

As for `Clc1ccc(C(c2ccccc2Cl)C(Cl)(Cl)Cl)cc1` (stereo not given), the compound was classed as inactive.

As for `CN(C)c1ccc(N=Nc2ccccc2)cc1`, the compound was classed as inactive.

Regarding `CCN(CC)CCO`, the call was inactive.

With `Oc1ccc(Cl)c(Cl)c1`, the outcome was inactive.

With `C=CC(=O)OCCO`, the call was inactive.

Regarding `C=CC(=O)OCC(CC)CCCC` (stereo not given), the result was inactive.

`NNC(N)=S`: the outcome was inactive.

`C=C(C)CCl`: the compound was called inactive.

`O=C(Cl)OCc1ccccc1`: the call was inactive.

On to `CCOC(=O)CBr`, for which the compound was classed as inactive.

For `Cc1coc2c1CCC(C)C2` (stereo not given), the compound was classed as inactive.

Regarding `CN(C)c1ccc(N(C)C)cc1`, the outcome was inactive.

The record behind these values is PubChem BioAssay (NCATS).
